Some structures have more than one record in an assay (separate samples or runs), and their calls can disagree. Calls of active or inactive are those of the source. The calls were made as follows: active = hit-call score of the fitted dose curve at least 0.9, where 1 is the maximum; inactive = score below 0.9.
Key:
[1] = BSK_3C_TissueFactor: BioMAP Diversity Plus: 3C Assay for Tissue Factor Biomarker Activity (AID 2282997); details: BioMAP 3C HUVEC, tissue factor biomarker readout; actives raise or lower the signal
In short: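 Primary human umbilical vein endothelial cells in the 3C system were exposed to test chemical for 24 h, then Tissue Factor measured by ELISA. Activity was fitted bidirectionally against DMSO as negative control and baseline.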

[2] = BSK_3C_uPAR: BioMAP Diversity Plus: 3C Assay for Urokinase-type plasminogen activator receptor (uPAR) Biomarker Activity (AID 2282998); details: BioMAP 3C HUVEC, uPAR biomarker ELISA; actives raise or lower the signal
In short: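 In this endothelial cell-based assay, human umbilical vein primary cells were treated with chemicals and harvested at 24 h. uPAR was quantified using ELISA, with gains or losses fitted relative to DMSO controls.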

[3] = BSK_4H_Eotaxin3: BioMAP Diversity Plus: 4H Assay for Eotaxin 3 Biomarker Activity (AID 2283000); details: primary human endothelial cells (HUVEC); actives raise or lower the signal;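 also: CCL26 protein level quantified by ELISA in parallel with SRB cytotoxicity check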
In short: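 HUVEC, 24 h post-dose, ELISA for Eotaxin-3/CCL26. Gain or loss of signal fitted bidirectionally vs DMSO baseline.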

[4] = read-out: Intercellular Adhesion Molecule 1 (ICAM1), ICAM1 (gene 3383); assay: BSK_3C_ICAM1: BioMAP Diversity Plus: 3C Assay for Intercellular Adhesion Molecule 1 (ICAM1) Biomarker Activity (AID 2283003); details: primary human endothelial cells (HUVEC); actives raise or lower the signal
In short: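 Human vascular endothelial primary cells, 3C conditions, 24 h treatment. ICAM-1 by ELISA.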

[5] = BSK_3C_Proliferation: Cell Proliferation Assessment in the BioMAP Diversity Plus: 3C Assay (AID 2283006); details: primary human endothelial cells (HUVEC)
In short: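 Proliferation of human vascular endothelial primary cells after 48 h dosing, quantified as SRB-stained protein at 560 nm relative to DMSO.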

[6] = read-out: E-selectin (Homo sapiens) (UniProt P16581); assay: BSK_3C_Eselectin: BioMAP Diversity Plus: 3C Assay for Eselectin Biomarker Activity (AID 2283015); details: primary human endothelial cells (HUVEC); actives raise or lower the signal;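 also: cell surface E-selectin protein quantified by ELISA 24 h after dosing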
In short: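 Primary human umbilical vein endothelial cells (3C system) were dosed with chemical and cell-surface E-selectin measured by ELISA 24 h later. Bidirectional curve fitting used DMSO as negative control and baseline.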

[7] = read-out: Interleukin-1 alpha (IL1a), IL1A (gene 3552); assay: BSK_BE3C_IL1a: BioMAP Diversity Plus: BE3C Assay for Interleukin-1 alpha (IL1a) Biomarker Activity (AID 2283016); details: primary human bronchial epithelial cells; actives raise or lower the signal
In short: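 Cultures of primary human bronchial epithelial cells receive test chemical. After 24 h, IL-1a is quantified by ELISA, while parallel wells are fixed in TCA and SRB-stained for total protein. Changes in either direction are fitted relative to DMSO.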

[8] = read-out: Monocyte Chemoattractant Protein-1 (MCP1), CCL2 (gene 6347); assay: BSK_3C_MCP1: BioMAP Diversity Plus: 3C Assay for Monocyte Chemoattractant Protein-1 (MCP1) Biomarker Activity (AID 2283017); details: primary human endothelial cells (HUVEC); actives raise or lower the signal
In short: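 Primary human umbilical vein endothelial cells (3C system) were exposed to test chemical for 24 h, after which MCP-1 was quantified by ELISA. Activity was fitted bidirectionally against DMSO as negative control and baseline.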

[9] = read-out: Human Leukocyte Antigen - DR isotype (HLADR), HLA-DRA (gene 3122); assay: BSK_3C_HLADR: BioMAP Diversity Plus: 3C Assay for Human Leukocyte Antigen - DR isotype (HLADR) Biomarker Activity (AID 2283019); details: primary human endothelial cells (HUVEC); actives raise or lower the signal;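 also: ELISA of cell-surface HLA-DR on HUVEC 24 h after dosing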
In short: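 Primary human umbilical vein endothelial cells (3C system) were dosed with compound and cell-surface HLA-DR was quantified by ELISA at 24 h. Activity was fitted bidirectionally against DMSO as negative control and baseline.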

[10] = read-out: Interleukin-8 (IL8), CXCL8 (gene 3576); assay: BSK_3C_IL8: BioMAP Diversity Plus: 3C Assay for Interleukin-8 (IL8) Biomarker Activity (AID 2283020); details: primary human endothelial cells (HUVEC); actives raise or lower the signal
In short: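 Human vascular endothelial cells (umbilical vein) in the 3C system; IL-8 level detected by ELISA at 24 h post-dose, with DMSO as baseline.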

[11] = BSK_3C_SRB: Viability Assessment in the BioMAP Diversity Plus: 3C Assay (AID 2283023); details: primary human endothelial cells (HUVEC);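 also: fitted both ways against DMSO so a hit may be signal rise or drop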
In short: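 Primary human umbilical vein endothelial cells in the 3C system were read 24 h after compound dosing. Total protein was stained with 0.1% sulforhodamine B after 10% TCA fixation and read at 560 nm, with bidirectional fitting against DMSO as baseline.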

[12] = read-out: Matrix Metallopeptidase 1 (MMP1), MMP1 (gene 4312); assay: BSK_BE3C_MMP1: BioMAP Diversity Plus: BE3C Assay for Matrix Metallopeptidase 1 (MMP1) Biomarker Activity (AID 2283024); details: primary human bronchial epithelial cells; actives raise or lower the signal
In short: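 Dose cells, wait 24 h, run MMP1 ELISA; cells are human bronchial epithelial primaries. Both increases and decreases relative to DMSO counted.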

[13] = read-out: Pselectin, SELP (gene 6403); assay: BSK_4H_Pselectin: BioMAP Diversity Plus: 4H Assay for Pselectin Biomarker Activity (AID 2283026); details: primary human endothelial cells (HUVEC); actives raise or lower the signal
In short: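 Human vascular endothelium from umbilical vein; P-selectin measured by ELISA at 24 h post-dose, with cytotoxicity checked by sulforhodamine B total-protein staining in parallel cultures (0.1% SRB after 10% TCA fixation, read at 560 nm).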

[14] = BSK_4H_SRB: Viability Assessment in the BioMAP Diversity Plus: 4H Assay (AID 2283027); details: primary human endothelial cells (HUVEC);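 also: cells exposed to compound for 24 h before staining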
In short: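 Absorbance at 560 nm of SRB-stained total protein served as the viability read-out in confluent primary human umbilical vein endothelium 24 h after chemical treatment. Curves were fitted bidirectionally against DMSO as negative control.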

[15] = BSK_BE3C_SRB: Viability Assessment in the BioMAP Diversity Plus: BE3C Assay (AID 2283028); details: primary human bronchial epithelial cells
In short: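 Human primary bronchial epithelial cells were exposed to test chemicals for 24 h. Total protein in parallel cultures was then measured by staining with 0.1% sulforhodamine B after 10% TCA fixation, with absorbance read at 560 nm. Activity was fitted bidirectionally against DMSO.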

[16] = read-out: Urokinase-type plasminogen activator receptor (uPAR), PLAUR (gene 5329); assay: BSK_4H_uPAR: BioMAP Diversity Plus: 4H Assay for Urokinase-type plasminogen activator receptor (uPAR) Biomarker Activity (AID 2283030); details: primary human endothelial cells (HUVEC); actives raise or lower the signal
In short: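 Primary human umbilical vein endothelial cells were exposed to chemical for 24 h before cell-surface uPAR was quantified by ELISA. Activity was fitted bidirectionally against the DMSO negative control baseline.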

[17] = read-out: Vascular endothelial growth factor receptor 2 (Homo sapiens) (UniProt P35968); assay: BSK_4H_VEGFRII: BioMAP Diversity Plus: 4H Assay for Vascular endothelial growth factor receptor 2 (VEGFR2) Biomarker Activity (AID 2283031); details: primary human endothelial cells (HUVEC); actives raise or lower the signal;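 as to AC50: cell-surface VEGFR2 protein level quantified by ELISA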
In short: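 Primary human umbilical vein endothelial cells in the BioMAP 4H system were dosed with test chemical, and 24 h later VEGFRII was measured by ELISA. Activity was fitted bidirectionally against DMSO as negative control and baseline.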

[18] = read-out: Human Leukocyte Antigen - DR isotype (HLADR), HLA-DRA (gene 3122); assay: BSK_BE3C_HLADR: BioMAP Diversity Plus: BE3C Assay for Human Leukocyte Antigen - DR isotype (HLADR) Biomarker Activity (AID 2283032); details: primary human bronchial epithelial cells; actives raise or lower the signal
In short: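 Signal came from an ELISA for HLA-DR in human bronchial epithelial primary cells harvested 24 h after treatment; gain- and loss-of-signal fitting used DMSO controls as reference.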

[19] = read-out: Vascular cell adhesion molecule 1 (VCAM1), VCAM1 (gene 7412); assay: BSK_4H_VCAM1: BioMAP Diversity Plus: 4H Assay for Vascular cell adhesion molecule 1 (VCAM1) Biomarker Activity (AID 2283033); details: primary human endothelial cells (HUVEC); actives raise or lower the signal;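 also: cell-surface VCAM-1 protein measured by ELISA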
In short: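 Endpoint derived from bidirectional fitting against DMSO controls of VCAM-1 ELISA signal in umbilical vein endothelial cells sampled at 24 h following treatment.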

[20] = read-out: Interferon-gamma inducible Protein 10 (IP10), CXCL10 (gene 3627); assay: BSK_BE3C_IP10: BioMAP Diversity Plus: BE3C Assay for Interferon-gamma inducible Protein 10 (IP10) Biomarker Activity (AID 2283034); details: primary human bronchial epithelial cells; actives raise or lower the signal
In short: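 Using primary human bronchial epithelial cultures, the assay captures IP-10 by ELISA one day (24 h) after exposure. Parallel SRB staining of total protein flags overt cytotoxicity. Fits run bidirectionally relative to DMSO.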

[21] = read-out: Plasminogen activator inhibitor-1 (PAI1), SERPINE1 (gene 5054); assay: BSK_BE3C_PAI1: BioMAP Diversity Plus: BE3C Assay for Plasminogen activator inhibitor-1 (PAI1) Biomarker Activity (AID 2283037); details: primary human bronchial epithelial cells; actives raise or lower the signal
In short: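 PAI-1 biomarker levels in treated human bronchial epithelial cells are determined by ELISA at 24 h. Both increases and decreases relative to DMSO are fitted.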

[22] = read-out: urokinase plasminogen activator (uPA), PLAU (gene 5328); assay: BSK_BE3C_uPA: BioMAP Diversity Plus: BE3C Assay for urokinase plasminogen activator (uPA) Biomarker Activity (AID 2283038); details: primary human bronchial epithelial cells; actives raise or lower the signal;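 also: uPA protein level quantified by ELISA in cell cultures; uPA read one day after compound addition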
In short: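 Human primary bronchial epithelial cells were exposed to chemical for 24 h, then uPA levels were measured by ELISA. Responses were fitted bidirectionally against DMSO as negative control and baseline. Parallel SRB staining of total protein gauged overt cytotoxicity.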

[23] = read-out: Urokinase-type plasminogen activator receptor (uPAR), PLAUR (gene 5329); assay: BSK_BE3C_uPAR: BioMAP Diversity Plus: BE3C Assay for Urokinase-type plasminogen activator receptor (uPAR) Biomarker Activity (AID 2283039); details: primary human bronchial epithelial cells; actives raise or lower the signal;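 also: cells exposed to compound for one day before measurement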
In short: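 A uPAR ELISA serves as the readout, taken 24 h after treating primary human bronchial epithelial cells. Responses in either direction are fitted against DMSO, which defines baseline activity.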

[24] = read-out: Interleukin-6 (IL6), IL6 (gene 3569); assay: BSK_CASM3C_IL6: BioMAP Diversity Plus: CASM3C Assay for Interleukin-6 (IL6) Biomarker Activity for (AID 2283040); details: primary human coronary artery smooth muscle cells; actives raise or lower the signal
[25] = read-out: Tissue plasminogen activator (tPA), PLAT (gene 5327); assay: BSK_BE3C_tPA: BioMAP Diversity Plus: BE3C Assay for Tissue plasminogen activator (tPA) Biomarker Activity (AID 2283041); details: primary human bronchial epithelial cells; actives raise or lower the signal;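 also: tPA level quantified by ELISA one day after compound addition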
In short: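 Bidirectional curve fitting relative to DMSO defined activity, with tPA detected by ELISA in chemically treated human bronchial epithelial primary cells at 24 hours.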

[26] = read-out: Interleukin-8 (IL8), CXCL8 (gene 3576); assay: BSK_CASM3C_IL8: BioMAP Diversity Plus: CASM3C Assay for Interleukin-8 (IL8) Biomarker Activity (AID 2283042); details: primary human coronary artery smooth muscle cells; actives raise or lower the signal;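 also: IL-8 protein level quantified by ELISA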
[27] = read-out: Human Leukocyte Antigen - DR isotype (HLADR), HLA-DRA (gene 3122); assay: BSK_CASM3C_HLADR: BioMAP Diversity Plus: CASM3C Assay for Human Leukocyte Antigen - DR isotype (HLADR) Biomarker Activity (AID 2283043); details: primary human coronary artery smooth muscle cells; actives raise or lower the signal;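 also: cell-surface HLA-DR protein level quantified by ELISA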

Measured: AC50

Chain of E-selectin (Homo sapiens) (P16581 whole entry, looked up): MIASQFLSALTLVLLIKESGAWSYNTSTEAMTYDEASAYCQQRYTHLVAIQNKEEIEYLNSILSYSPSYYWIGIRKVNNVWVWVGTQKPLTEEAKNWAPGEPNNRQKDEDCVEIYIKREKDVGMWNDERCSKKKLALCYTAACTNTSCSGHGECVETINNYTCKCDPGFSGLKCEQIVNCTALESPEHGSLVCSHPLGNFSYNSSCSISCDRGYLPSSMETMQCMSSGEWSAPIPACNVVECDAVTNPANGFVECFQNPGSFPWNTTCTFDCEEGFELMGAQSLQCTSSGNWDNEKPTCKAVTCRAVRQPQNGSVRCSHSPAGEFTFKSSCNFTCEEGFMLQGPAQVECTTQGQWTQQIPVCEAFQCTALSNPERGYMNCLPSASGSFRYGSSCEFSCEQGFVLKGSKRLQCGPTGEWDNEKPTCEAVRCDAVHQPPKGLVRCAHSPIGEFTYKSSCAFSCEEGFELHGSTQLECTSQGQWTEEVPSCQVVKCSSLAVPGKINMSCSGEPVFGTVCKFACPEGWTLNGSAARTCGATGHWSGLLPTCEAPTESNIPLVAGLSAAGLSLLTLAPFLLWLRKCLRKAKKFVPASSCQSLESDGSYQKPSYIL

CCCC[N+](CCCC)(CCCC)CCCC
active: [12] 3.97 µM | [17] 2.14 µM
inactive: [1] | [2] | [3] | [4] | [5] | [6] | [7] | [8] | [9] | [10] | [11] | [12] | [13] | [14] | [15] | [16] | [17] | [18] | [19] | [20] | [21] | [22] | [23] | [24] | [25] | [26] | [27]

Source: PubChem BioAssay (EPA / NIEHS)
